Source: PubChem BioAssay (NCI)
About 83,000 compounds went through this panel and 20% of them were active in at least one assay; those are over-represented in the sample as a whole.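 Step 1: grow cells in 96-well plates. Step 2: add test compound at a single concentration. Step 3: incubate 48 h. Step 4: record percent growth.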 A number with no mark means an inactive call. The source made the active and inactive calls. The calls were made as follows: active = growth percent below 10; inactive = the rest.

Each compound was assayed on SNB-19 CNS (assay: NCI-60 one-dose screen, 48 h (100 = growth as untreated, 0 = no growth, -100 = all killed)). Details: 10 µM unless noted.

With `COc1ccccc1/C=C/C(=O)Nc1ccc(F)cc1` as the compound, how does the growth read?
Its growth is 99.8%.

How did the growth turn out when `CC(C)c1ccc2c(c1)CC[C@H]1[C@](C)(C(=O)OCC#CCN3CCCC3)CCC[C@]21C` was run?
Its growth is 86.8%.

For `COc1ccc2c(O)c(/C=C3\N=Nc4ncccc43)oc2c1C[C@@H]1CCNC[C@H]1F`, which growth is on record?
Its growth is 1.93% (active).

How did the growth turn out when `c1ccc2cc(Cn3cc(CSc4nc5ccccc5s4)nn3)ccc2c1` was run?
Its growth is 93.3%.

`COCC(=O)Oc1cc(-c2ccc(C)cc2C)c(OC(=O)COC)c(-c2ccc(C)cc2C)c1` was tested. Which growth did it give?
The growth was 60.9%.

Which growth does the source give for `Cc1nc2ccccc2c(/C=C/c2ccc(F)cc2)c1C(=O)/C=C/c1ccccc1` here?
Its growth is 38.2%.

For `O=C1C=C(SCCO)C(=O)c2ccccc21`, which growth is on record?
The growth was 15%.

Each compound was assayed on U251 CNS in the same assay as above. Details: 10 µM unless noted.

For `COc1ccc(/C=C/C(c2cc(OC)c(OC)c(OC)c2)n2cncn2)cc1O` (stereo unspecified), which growth is on record?
The growth was 20.7%.

For `COc1ccc(-c2cn(Cc3cc4ccccc4s3)nn2)cc1OCCN1CCCCC1`, which growth is on record?
Its growth is 74.5%.

How did the growth turn out when `COc1ccc(-c2nc3c(c(-c4ccc(Cl)cc4)nn3-c3ccccc3)c(-c3ccccc3)c2C#N)cc1` was run?
The growth was 99.6%.

For `COc1ccc2c(c1)CC[C@@H]1[C@@H]2CC[C@]2(C)C3C(=CC(COC(C)=O)C4C(=O)N(c5ccc(Cl)cc5)C(=O)C43)C[C@@H]12` (stereo partly specified), which growth is on record?
Its growth is 102%.

With `COc1cc(/C=C/C(=O)N2CCN(C(=O)c3cc(OC)c(OC)c(OC)c3)CC2)ccc1OCCCOc1cc2c(cc1OC)C(=O)N1CCC[C@H]1C=N2` as the compound, how does the growth read?
The growth was 7.58% (active).

`CSc1nc2ccc(C)cc2cc1/C=C1/C=C(c2ccccc2)NC1=O` was tested. Which growth did it give?
The growth was 16.3%.

`Cc1ccc2c(c1)sc1nc(-c3c[nH]c4ccccc34)c(Nc3ccccc3)n12` was tested. Which growth did it give?
The growth was 106%.

With `N=C(N)c1ccc(-c2ccc(-c3ccccc3)o2)o1` as the compound, how does the growth read?
Its growth is 10.3%.

With `CN1C(=O)N2CN3CCCN(C3)CN3C(=S)NC1C23` (stereo unspecified) as the compound, how does the growth read?
The growth was 101%.

With `Clc1ccc(-c2cc(-c3ccccc3)nc(N3CCN(CCCNc4ccnc5cc(Cl)ccc45)CC3)n2)cc1` as the compound, how does the growth read?
The growth was -52.9% (active).

For `COc1cc(/C=C/c2cc(/C=C/c3ccc(O)c(OC)c3)n(C(=O)Nc3ccc(Cl)cc3)n2)ccc1O`, which growth is on record?
Its growth is 4.31% (active).

For `N#Cc1c(-c2ccccc2)nc2c(c(-c3ccc(Cl)cc3)nn2-c2ccccc2)c1-c1ccc([N+](=O)[O-])cc1`, which growth is on record?
Its growth is 95.3%.

Which growth does the source give for `COc1ccc(Oc2ccc(/C=C/C(=O)c3cc4ccccc4oc3=O)cc2)cc1` here?
The growth was 87%.

With `O=[N+]([O-])c1c(O)c(Cl)cc(Cl)c1Cl` as the compound, how does the growth read?
Its growth is 97.9%.

Which growth does the source give for `O=S(O)c1cc(Cl)cc(Cl)c1OCc1ccccc1` here?
The growth was 93.7%.

How did the growth turn out when `Cc1oc(-c2ccc(Cl)cc2)nc1C1=NN(C(=O)c2ccncc2)C(c2ccccc2)C1` (stereo unspecified) was run?
Its growth is 92.8%.

Which growth does the source give for `CS(=O)(=O)c1ccc(-c2nc3ccccc3n2CC(=O)N/N=C/c2ccccc2)cc1` here?
The growth was 109%.

`CCCn1c(=S)sc2c(NNC(C)=O)nc(C)nc21` was tested. Which growth did it give?
Its growth is 91.1%.

How did the growth turn out when `N#CSc1c[nH]c2ccc(/C=C/C(=O)/C=C(O)/C=C/c3ccc4[nH]cc(SC#N)c4c3)cc12` was run?
Its growth is 7.38% (active).

With `Fc1cccc(-c2nc(-c3c[nH]c4ncccc34)cs2)c1` as the compound, how does the growth read?
Its growth is 33.7% [100 µM].

With `COc1ccc(Oc2ccc(/C=C/C(=O)c3ccc(OC)c(OC)c3)cc2)cc1` as the compound, how does the growth read?
The growth was 68.9%.

`CCCCn1c(NC(C)=O)c(S(=O)(=O)c2ccccc2)c2nc3ccccc3nc21` was tested. Which growth did it give?
Its growth is 103%.

With `COc1cc(O)c2c(=O)c3c(CC=C(C)C)cc(OC)c(O)c3oc2c1` as the compound, how does the growth read?
The growth was 9.71% (active).

For `CC12OC(CC(O)C1O)n1c3ccccc3c3c4c(c5c6ccccc6n2c5c31)C(=O)N(CCN1CCCC1)C4=O` (stereo unspecified), which growth is on record?
The growth was 11.8%.

For `C=C1CC[C@@H]2C(C)(C)[C@H](O)CC[C@@]2(C)[C@@H]1COc1ccc2ccc(=O)oc2c1`, which growth is on record?
The growth was 83.1%.

For `COc1c2c(cc3c1C(=O)N[C@@H]1[C@@H](O)[C@@H](O)[C@H](O)C[C@@H]31)OCCO2`, which growth is on record?
The growth was 100%.

How did the growth turn out when `C=C1C(=O)O[C@H]2[C@H]1CC/C(COC(=O)NCc1ccc(Cn3c(=O)sn(-c4ccccc4)c3=O)cc1)=C\CC[C@@]1(C)O[C@@H]21` was run?
Its growth is 40.4%.

For `Cc1nc2sc(C(=O)Nc3ccccn3)c(N)c2cc1C(C)O` (stereo unspecified), which growth is on record?
The growth was 48.8%.

With `c1cc(OCCN2CCCC2)ccc1CNc1ccc2nc(CCC3CCCCC3)[nH]c2c1` as the compound, how does the growth read?
Its growth is 4.28% (active).

`Cc1nc([P+](c2ccccc2)(c2ccccc2)c2ccccc2)c(N2CCCCC2)o1` was tested. Which growth did it give?
Its growth is 16.6%.

Which growth does the source give for `COc1cc(/C=N/NC(=O)c2ccc(-n3cc(-c4ccccc4)nn3)cc2)cc(OC)c1OC` here?
The growth was 48.4%.

Which growth does the source give for `C=CN(C(=O)N1CCN(c2cc3c(cc2F)c(=O)c(C(=O)O)cn3C2CC2)CC1)c1nc(-c2ccc(Cl)cc2)cs1` here?
Its growth is 23.6%.

`COc1ccccc1/C=C/C(=O)Nc1ccc(F)cc1` was tested. Which growth did it give?
Its growth is 108%.

Which growth does the source give for `CC(C)c1ccc2c(c1)CC[C@H]1[C@](C)(C(=O)OCC#CCN3CCCC3)CCC[C@]21C` here?
The growth was 69.2%.

How did the growth turn out when `COc1ccc2c(O)c(/C=C3\N=Nc4ncccc43)oc2c1C[C@@H]1CCNC[C@H]1F` was run?
The growth was -84.7% (active).

`c1ccc2cc(Cn3cc(CSc4nc5ccccc5s4)nn3)ccc2c1` was tested. Which growth did it give?
The growth was 95.6%.

Which growth does the source give for `COCC(=O)Oc1cc(-c2ccc(C)cc2C)c(OC(=O)COC)c(-c2ccc(C)cc2C)c1` here?
The growth was 46.7%.

Which growth does the source give for `Cc1nc2ccccc2c(/C=C/c2ccc(F)cc2)c1C(=O)/C=C/c1ccccc1` here?
Its growth is -7.24% (active).

`O=C1C=C(SCCO)C(=O)c2ccccc21` was tested. Which growth did it give?
Its growth is -37.2% (active).
